# Records with an inconclusive call do not appear. Entries that show only a call come without a potency. The source made the active and inactive calls. The call rests on the fitted dose curve; in most records, active means well fitted curve in the direction sought with a large enough effect; inconclusive means small, poorly fitted or top-dose-only effect, or another doubt; inactive means no such curve, though single readings can be large; an effect the other way counts as inactive or inconclusive.
# Columns and labels:
# [1] = qHTS of pediatric cancer cell lines to identify multiple opportunities for drug repurposing: Primary screen for RD cells (AID 1347104); details: RD rhabdomyosarcoma viability, CellTiter-Glo luminescence, 48 h; series mostly up to 46 µM; further: nearly all actives have a fitted effect of over 55% in size; further: potency means the concentration at half of the fitted maximal effect
# Procedure, shortened: (§1)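 Readout: CellTiter-Glo luminescence, 48 h treatment. Controls DMSO (neutral) and bortezomib 2.3 µM final (positive). Potency and efficacy taken from primary-screen concentration-response curves.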
# [2] = qHTS of pediatric cancer cell lines to identify multiple opportunities for drug repurposing: Primary screen for control Hh wild type fibroblast cells (AID 1347106); details: Hh wild-type fibroblast viability, CellTiter-Glo luminescence, 48 h; series mostly up to 46 µM;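 further: a drop in luminescence marks cytotoxicity and a rise apparent proliferation; nearly all actives have a fitted effect of over 55% in size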
# Procedure, shortened: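 Cells (500-1,000/well) in growth media were settled 5 h at 37 degrees C, then given compounds for 48 h. Viability was read as CellTiter-Glo luminescence. Primary runs used MIPE at 11 points (0.78 nM-46 µM) and NPC at 8 points (0.59 nM-46 µM); follow-ups used 11 points.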
# [3] = qHTS of pediatric cancer cell lines to identify multiple opportunities for drug repurposing: Primary screen for Rh30 cells (AID 1347107); details: Rh30 rhabdomyosarcoma viability, CellTiter-Glo luminescence, 48 h; series mostly up to 46 µM; further: nearly all actives have a fitted effect of over 75% in size
# Procedure, shortened: (§2)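 Cells (500-1,000/well) rested 5 h, then received compounds for 48 h; metabolically active cells were measured by CellTiter-Glo luminescence. Final concentrations spanned up to 46 µM (MIPE, 11-point) or 0.59 nM-46 µM (NPC, 8-point) in primary screens, 11-point in follow-ups.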
# [4] = qHTS of pediatric cancer cell lines to identify multiple opportunities for drug repurposing: Primary screen for MG 63 (6-TG R) cells (AID 1347105); details: MG 63 (6-TG R) viability, CellTiter-Glo, 48 h; series mostly up to 46 µM; further: nearly all actives have a fitted effect of over 50% in size; further: potency means the concentration at half of the fitted maximal effect
# Procedure, shortened: as §1
# [5] = qHTS of pediatric cancer cell lines to identify multiple opportunities for drug repurposing: Primary screen for Rh41 cells (AID 1347108); details: Rh41 rhabdomyosarcoma viability, CellTiter-Glo luminescence, 48 h; series mostly up to 46 µM; further: nearly all actives have a fitted effect of over 70% in size; further: potency means the concentration at half of the fitted maximal effect
# Procedure, shortened: as §1
# [6] = qHTS of pediatric cancer cell lines to identify multiple opportunities for drug repurposing: Confirmatory screen for NB1643 cells (AID 1347109); details: NB1643 neuroblastoma cell viability; series mostly up to 45.9 µM; further: potency means the concentration at half of the fitted maximal effect; nearly all actives have a fitted effect of over 45% in size
# Procedure, shortened: as §2
# [7] = qHTS of pediatric cancer cell lines to identify multiple opportunities for drug repurposing: Confirmatory screen for SK-N-MC cells (AID 1347111); details: SK-N-MC cell viability; series mostly up to 45.9 µM;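 further: potency means the concentration at half of the fitted maximal effect; cells exposed to compound for 48 h before the readout; nearly all actives have a fitted effect of over 70% in size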
# Procedure, shortened: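 Seed 500-1,000 cells/well; rest 5 h at 37 degrees C. Pin-transfer compounds, 11-point titration. Incubate 48 h. Add CellTiter-Glo, 15 min RT, read luminescence.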
# [8] = qHTS of pediatric cancer cell lines to identify multiple opportunities for drug repurposing: Confirmatory screen for BT-12 cells (AID 1347112); details: BT-12 rhabdoid tumor cells, viability; series mostly up to 45.9 µM; further: potency means the concentration at half of the fitted maximal effect; nearly all actives have a fitted effect of over 55% in size
# Procedure, shortened: as §2
# [9] = qHTS of pediatric cancer cell lines to identify multiple opportunities for drug repurposing: Confirmatory screen for LAN-5 cells (AID 1347113); details: LAN-5 neuroblastoma cell viability; series mostly up to 45.9 µM; further: nearly all actives have a fitted effect of over 65% in size; further: potency means the concentration at half of the fitted maximal effect
# Procedure, shortened: as §2
# [10] = qHTS of pediatric cancer cell lines to identify multiple opportunities for drug repurposing: Confirmatory screen for NB-EBc1 cells (AID 1347115); details: NB-EBc1 neuroblastoma cells, viability (cytotoxicity); series mostly up to 45.9 µM;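 further: cells exposed to compound for 48 h before the viability read; nearly all actives have a fitted effect of over 45% in size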; further: potency means the concentration at half of the fitted maximal effect
# Procedure, shortened: as §2
smiles,measurement,setting,value
CN1CCC[C@@H]1CCO[C@](C)(c1ccccc1)c1ccc(Cl)cc1,Potency,[1],26600 nM (active)
same,Potency,[2],inactive
same,Potency,[3],inactive
CCC(CC)(CC(=O)Nc1cccc(/C=C/c2nc(C3CCC3)cs2)c1)C(=O)O,Potency,[1],inactive
same,Potency,[4],inactive
same,Potency,[2],inactive
same,Potency,[5],inactive
CCc1nn(CCCN2CCN(c3cccc(Cl)c3)CC2)c(=O)n1CCOc1ccccc1,Potency,[1],inactive
same,Potency,[2],inactive
same,Potency,[3],inactive
COc1ccc(/C=N/NC(=O)c2ccncc2)cc1OC,Potency,[1],inactive
same,Potency,[2],inactive
same,Potency,[3],inactive
same,Potency,[5],inactive
CN1CCN(C2=Nc3ccccc3Sc3ccc(Cl)cc32)CC1,Potency,[1],inactive
same,Potency,[2],inactive
same,Potency,[3],inactive
same,Potency,[5],inactive
CCCCc1cc2ccccc2c(OCCN(C)C)n1,Potency,[1],inactive
same,Potency,[4],inactive
same,Potency,[2],inactive
same,Potency,[5],inactive
Oc1ccccc1C=NCc1ccccc1,Potency,[1],inactive
same,Potency,[4],inactive
same,Potency,[2],inactive
same,Potency,[5],inactive
CCCCOC(=O)CC(CC(=O)OCCCC)(OC(C)=O)C(=O)OCCCC,Potency,[1],inactive
same,Potency,[4],inactive
same,Potency,[2],inactive
same,Potency,[5],inactive
C[N+]1(C)CCC(=C(c2ccccc2)c2ccccc2)CC1,Potency,[1],inactive
same,Potency,[4],inactive
same,Potency,[2],inactive
same,Potency,[5],inactive
CNCCCCOc1ccccc1Cc1ccccc1,Potency,[1],23700 nM (active)
same,Potency,[2],inactive
O=C1OC2(c3ccccc31)c1cc(Br)c(O)c(Br)c1Oc1c2cc(Br)c(O)c1Br,Potency,[1],inactive
same,Potency,[4],inactive
same,Potency,[2],inactive
same,Potency,[5],inactive
N#C/C(=C1\SCC(c2ccccc2Cl)S1)n1ccnc1 (stereo not given),Potency,[1],inactive
same,Potency,[4],inactive
same,Potency,[2],inactive
same,Potency,[5],inactive
CCCCC(CC)COC(=O)/C=C/c1ccc(OC)cc1 (stereo not given),Potency,[1],inactive
same,Potency,[4],inactive
same,Potency,[2],inactive
same,Potency,[5],inactive
Cc1ccc2c(Br)cc(Br)c(O)c2n1,Potency,[1],10600 nM (active)
same,Potency,[2],inactive
C[C@@]12C(=O)OC(=O)[C@]1(C)C1CCC2O1,Potency,[1],4730 nM (active)
same,Potency,[4],1680 nM (active)
same,Potency,[5],2660 nM (active)
same,Potency,[6],2930 nM (active)
same,Potency,[7],3290 nM (active)
same,Potency,[8],8270 nM (active)
same,Potency,[9],2930 nM (active)
same,Potency,[10],5220 nM (active)
CC1CCc2c(N3CCC(O)CC3)c(F)cc3c(=O)c(C(=O)O)cn1c23 (stereo not given),Potency,[1],inactive
same,Potency,[4],inactive
same,Potency,[2],inactive
same,Potency,[5],inactive
same,Potency,[9],inactive
same,Potency,[10],inactive
COc1cc(O)c(C(=O)c2ccccc2)cc1S(=O)(=O)O,Potency,[1],inactive
same,Potency,[2],inactive
same,Potency,[3],inactive
same,Potency,[5],inactive
COc1ccc(CN(CCN(C)C)c2ncccn2)cc1,Potency,[1],inactive
same,Potency,[4],inactive
same,Potency,[2],inactive
same,Potency,[5],inactive
O=C(O)C(Cc1cc(I)c(O)c(I)c1)c1ccccc1 (stereo not given),Potency,[1],inactive
same,Potency,[4],inactive
same,Potency,[2],inactive
same,Potency,[5],inactive
CCCCN=C(N)N=C(N)N,Potency,[1],inactive
same,Potency,[2],inactive
same,Potency,[3],inactive
same,Potency,[5],inactive
Cc1cc(C)cc(OCC2CNC(=O)O2)c1 (stereo not given),Potency,[1],inactive
same,Potency,[4],inactive
same,Potency,[2],inactive
same,Potency,[5],inactive
CCCCNc1ccc(C(=O)OCCOCCOCCOCCOCCOCCOCCOCCOCCOC)cc1,Potency,[1],inactive
same,Potency,[4],inactive
same,Potency,[2],inactive
same,Potency,[5],inactive
CCN1/C(=C/C=C/c2sc3ccccc3[n+]2CC)Sc2ccccc21,Potency,[1],1160 nM (active)
same,Potency,[4],1840 nM (active)
same,Potency,[5],1640 nM (active)
same,Potency,[6],1310 nM (active)
same,Potency,[7],827 nM (active)
same,Potency,[8],1170 nM (active)
same,Potency,[9],737 nM (active)
same,Potency,[10],2610 nM (active)
CC(C)(C)CC(C)(C)c1ccc(O)c(-n2nc3ccccc3n2)c1,Potency,[1],inactive
same,Potency,[4],inactive
same,Potency,[2],inactive
same,Potency,[5],inactive
COc1ccc2c(c1)c1c3n2CCN(C)C3=NCC1,Potency,[1],inactive
same,Potency,[4],inactive
same,Potency,[2],inactive
same,Potency,[5],inactive
CO[C@H]1C=CO[C@@]2(C)Oc3c(C)c(O)c4c(O)c(c(/C=N/N5CCN(C)CC5)c(O)c4c3C2=O)NC(=O)/C(C)=C\C=C[C@H](C)[C@H](O)[C@@H](C)[C@@H](O)[C@@H](C)[C@H](OC(C)=O)[C@@H]1C,Potency,[1],inactive
same,Potency,[4],inactive
same,Potency,[3],inactive
same,Potency,[5],inactive
C[N+]12CCC(CC1)C(OC(=O)C(O)(c1ccccc1)c1ccccc1)C2 (stereo not given),Potency,[1],inactive
same,Potency,[4],inactive
same,Potency,[2],inactive
same,Potency,[5],inactive
CC1(COc2ccc(CC3SC(=O)NC3=O)cc2)CCCCC1 (stereo not given),Potency,[1],inactive
same,Potency,[4],inactive
same,Potency,[2],inactive
same,Potency,[5],inactive
CCCCCCCCCCCCCCCC(=O)O,Potency,[1],inactive
same,Potency,[4],inactive
same,Potency,[2],inactive
same,Potency,[5],inactive
CC(=O)Nc1ccc(S(=O)(=O)Nc2ccc([N+](=O)[O-])cc2)cc1,Potency,[1],inactive
same,Potency,[2],inactive
same,Potency,[3],inactive
same,Potency,[5],inactive
CC(C)Cc1ccc(CC(=O)O)cc1,Potency,[1],inactive
same,Potency,[4],inactive
same,Potency,[2],inactive
same,Potency,[5],inactive
CC(C)[C@@H]1CC[C@@H](C)CC1=O,Potency,[1],inactive
same,Potency,[4],inactive
same,Potency,[2],inactive
same,Potency,[5],inactive
Cc1cc(CC(=O)O)c(C)n1-c1ccc(Cl)cc1,Potency,[1],inactive
same,Potency,[2],inactive
same,Potency,[5],inactive

# — PubChem BioAssay (NCATS)
